The values below come from ChEMBL document CHEMBL3988442, “University of Dundee, Small-Polar-MMV Screening Library” (2021).

The structures appear in SMILES notation. In all, about 48,000 compounds went through this assay and about 13,000 (27%) showed an effect of 50% or more. The list shows a part of the results.

The test concerns Wolbachia pipientis. The test is described as follows: Anti-Wolbachia Cell-Based Screen. It is filed as functional. On the set-up: scale not given: in the data most compounds retested in dose-response had high values. As to conditions: 5 µM.
For `CC(Nc1cccc(CN2CCOC2=O)c1)C(=O)N1CCNC1=O` (stereo not given), the “Percent Effect” value came to -9.338%.

For the molecule `CC(=O)NCCC1CCCCN1S(=O)(=O)c1cccc(F)c1` (stereo not given), the “Percent Effect” value stood at 85.51%.

For `Cc1cccnc1CNC[C@H]1Cn2cc(-c3ccccc3)nc2CO1`, the “Percent Effect” value is 6.747%.

For the molecule `Cc1cc(C)n(CCNCc2cc(-c3ccc(F)cc3)c[nH]c2=O)n1`, the “Percent Effect” value is reported as 135.5%.

Regarding `Cc1ccc(C)c(C(=O)Nc2ccc(OC3CCN(C)CC3)cc2)c1`, the “Percent Effect” value is -4.844%.

With `Cc1ccccc1-c1cc(CC2(C(=O)O)CCOCC2)on1`, the “Percent Effect” value worked out at 97.16%.

On to `c1nc2c(c(NC3CCc4ncnn4C3)n1)CCC2` (stereo not given), for which the “Percent Effect” value was found to be -6.936%.

Take `COC(=O)N1CC[C@@]2(C1)[C@H](OC)CN(c1ccccc1)S2(=O)=O`: the “Percent Effect” value came to 101.1%.

With `CC(C)SCc1cccc(NC(=O)NCCc2nnc[nH]2)c1`, the “Percent Effect” value amounted to 5.819%.

Turning to `CC(C)(C)[S+]([O-])CCNC(=O)c1csc(NC2CC2)n1` (stereo not given), the “Percent Effect” value is recorded as 7.627%.

Take `Cc1ccc(NC2CCCN(CCCc3ccccc3)C2)nn1` (stereo not given): the “Percent Effect” value was found to be 90.19%.

Take `O=C(c1ccccc1-n1cccn1)N1CCCN(c2cccnn2)CC1`: the “Percent Effect” value is reported as -6.198%.

Consider `CNC(=O)[C@@H](C1CCCCC1)N1CCC[C@H]1C(=O)NCCN1CCCC1.Cl.Cl`, for which the “Percent Effect” value is on record as 1.393%.

`CC(C)(C)c1cc(C(=O)N2CCOC(c3cnccn3)C2)[nH]n1` (stereo not given): the “Percent Effect” value amounted to 139%.

As for `O=C(Cc1ccc(F)cc1)NCCNCc1cccc(O)c1`, the “Percent Effect” value stood at 75.28%.

As for `CS(=O)(=O)NCCC(=O)NC1CCc2nccn2C1` (stereo not given), the “Percent Effect” value is reported as -6.555%.

As for `CCCc1nn(C2CCCN(C(C)C)C2=O)c(=O)o1` (stereo not given), the “Percent Effect” value was determined as -1.45%.

As for `CC(C)n1cnnc1CNC(=O)CCCOc1ccccc1Cl`, the “Percent Effect” value is on record as -21.75%.

Consider `O=C(NCCc1cccc(F)c1)c1nc2c(s1)CCCN2C(=O)C1CC1`, for which the “Percent Effect” value amounted to 109.4%.

In the case of `Cn1cc(CNc2cnn(CC3CCCO3)c2)c(-c2ccncc2)n1` (stereo not given), the “Percent Effect” value is recorded as 4.968%.

As to `COCC1CC2(CCN(C(C)=O)CC2)CN1Cc1csc(C)n1.O=C(O)C(F)(F)F` (stereo not given), the “Percent Effect” value amounted to -9.248%.

Regarding `COc1ccc(C[C@H]2CN(c3nnc(C)s3)CC[C@H]2OC)cc1.O=C(O)C(F)(F)F`, the “Percent Effect” value is 100.4%.

Consider `CCN1N=C(C(=O)N2CCCC(c3noc(C)n3)C2)CCC1=O` (stereo not given), for which the “Percent Effect” value was -1.234%.

Turning to `CCc1nccn1C1CCCN(C(=O)CCCNc2ncccn2)C1` (stereo not given), the “Percent Effect” value is recorded as 1.367%.

On to `Cn1cc(CN2CCc3ncnc(N4CCOCC4)c3CC2)cn1.O=C(O)C(F)(F)F.O=C(O)C(F)(F)F.O=C(O)C(F)(F)F`, for which the “Percent Effect” value was -9.324%.

`O=C(NCCC(=O)N1CCCc2ccccc21)c1cc(F)cc(F)c1`: the “Percent Effect” value was found to be 126.9%.

In the case of `Cc1nnc(SC2CCN(c3sccc3C#N)C2=O)[nH]1` (stereo not given), the “Percent Effect” value was 106.7%.

Regarding `O=C(c1ccn(-c2cccc(F)c2)n1)N1CCN(CCO)CC1`, the “Percent Effect” value is -27.1%.

Turning to `CN1CCC(n2nc(Cc3cccs3)nc2-c2ccncc2)CC1`, the “Percent Effect” value is on record as -23.96%.

Turning to `CCC(CC)c1cc(CNC(=O)N2CCN(CC)CC2)on1`, the “Percent Effect” value stood at 1.8%.

Turning to `O=C(NC1CCC(C(=O)N2CCSCC2)CC1)N1CCOCC1` (stereo not given), the “Percent Effect” value was -2.912%.

On to `CCOC(=O)C1CCN(C(=O)CN2CCCC2Cc2ccccc2)CC1` (stereo not given), for which the “Percent Effect” value is reported as -0.766%.

Turning to `Cc1cc(CN(C)C(=O)C2CCCN(C(=O)c3ccc(Cl)cc3)C2)no1` (stereo not given), the “Percent Effect” value is reported as -5.924%.

For the molecule `CC(=O)N(C)c1nc(CN2CCOC(Cn3cccn3)C2)cs1` (stereo not given), the “Percent Effect” value is -26.66%.

`Cc1c(C(N)=O)sc2nc(C(F)(F)F)ccc12`: the “Percent Effect” value is -3.926%.

`CCCNC(=O)COc1cc(C)c2c(C)nn(-c3ccccc3)c2n1`: the “Percent Effect” value is on record as 102.4%.

Consider `Cc1cccc(NC(=O)N2CCC3(CC(=O)N(c4ccsc4)C3)C2)c1` (stereo not given), for which the “Percent Effect” value was found to be 111.9%.

Regarding `CCn1cc(CN2CCCN(C(=O)c3ccco3)CC2)cn1`, the “Percent Effect” value came out at 139.7%.

As to `COc1ccc([C@@H]2CN(C(=O)CCCc3cn[nH]c3)C[C@H]2N(C)C)cc1`, the “Percent Effect” value is listed as -10.76%.

For the molecule `COCC1CN(C(=O)Cc2cccc(F)c2)Cc2ccnn2C1.O=C(O)C(F)(F)F` (stereo not given), the “Percent Effect” value was 13.65%.

As to `Cc1ccc(NC2(C(=O)NCc3c(C)n[nH]c3C)CCCC2)cc1`, the “Percent Effect” value is on record as 1.889%.

Take `O=C(NC[C@H]1OC[C@@H](NC2COC2)[C@@H]1O)Nc1ccccc1`: the “Percent Effect” value came to 4.366%.

As to `COc1c(CNCc2cccnc2OC2CCCC2)c(C)nn1C`, the “Percent Effect” value is given as 10.48%.

As for `c1cnnc(N2CCCC2CNCc2ccsc2)c1` (stereo not given), the “Percent Effect” value is on record as -3.279%.

Turning to `Cc1nocc1C(=O)N1CCc2c(CN(C)C(C)C)n[nH]c2C1`, the “Percent Effect” value is -1.781%.

With `CC(C)CN1CCc2[nH]cnc2C12CCN(C(=O)c1ccc[nH]1)CC2`, the “Percent Effect” value is 3.052%.

Regarding `CS(=O)(=O)c1ccccc1NC(=O)N[C@@H]1c2ccccc2C[C@@H]1O`, the “Percent Effect” value is 6.839%.

For `CC(C)C(=O)NCCNC(=O)C12CCC(=O)N1c1cc(Cl)ccc1S2` (stereo not given), the “Percent Effect” value is -7.313%.

As to `Clc1cnccc1NCc1cccc(COC2CCOCC2)c1`, the “Percent Effect” value was -32.94%.

For the molecule `Cn1ncc2c(=O)[nH]c(N3CCCC3c3cccs3)nc21` (stereo not given), the “Percent Effect” value was 2.416%.
